From PubChem
tim10-1 inh = tim10-1 yeast growth inhibition; inhibition, % at 20 µM; 330,000 tested, 2.2% active; AID 463190; S. cerevisiae tim10-1 ts strain growth, BacTiter-Glo, 24 h;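 active = inhibition of at least 40%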;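 also: mutant grown at 25 °C; 0% = DMSO wells with yeast and 100% = wells holding no yeast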
SKKanGAS inh = inhibitors of SKKanGAS S. pyogenes growth in kanamycin (SK-promoter or general growth effect). BacTiter-Glo, 6 h. inhibition, % at 7.5 µM. 300,000 tested, 1.3% active. AID 1662;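 active = mean replicate score, as percent of positive control median, at least 50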;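 also: strain carries kanamycin resistance gene driven by streptokinase promoter and grows in 40 µg/ml kanamycin; loss of luminescence reflects streptokinase promoter inhibition or plain growth inhibition; 0% = median of DMSO wells and 100% = positive control at its reference dose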
PfHsp90 yeast 2 = growth inhibition of yeast expressing Plasmodium Hsp90; inhibition, % at 9.4 µM; 310,000 tested, 0.32% active; S. cerevisiae expressing PfHsp90, BacTiter-Glo ATP, 48 h; yeast lacking PDR1 and PDR3 efflux regulators;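 active = every replicate shows inhibition above about 80%, whatever the replicate mean, limit read from the data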;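 also: 0% = DMSO neutral controls and 100% = 20 µM radicicol positive controls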
TIM10 inh = growth inhibitors of TIM10 yeast strain; inhibition, % at 10 µM; AID 463195; S. cerevisiae TIM10 strain growth, BacTiter-Glo luminescence, 24 h; 330,000 tested, 1.4% active;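 active = inhibition of 40% or more at the single tested concentration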;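 also: wild-type TIM10 isogenic control strain grown at permissive 25 °C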
tim23-1 inh = tim23-1 yeast growth inhibition. S. cerevisiae tim23-1 growth, BacTiter-Glo luminescence, 24 h. inhibition, % at 20 µM. 330,000 tested, 1.3% active;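 active = growth inhibition of the mutant yeast at or above 50%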;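 also: temperature-sensitive mutant grown at 25 °C; plate controls were DMSO-treated mutant yeast for no effect and medium wells lacking yeast for full effect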
Calb FLC = affects C. albicans growth with fluconazole. 300,000 tested, 0.57% active. growth inhibition, % (concentration not given with the values). C. albicans CaCi-2 (fluconazole-resistant clinical isolate) + fluconazole, Alamar Blue growth, 48 h. AID 1979;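 active = growth inhibition above about 58% in most replicates, limit read from the data, passing the limit was not always enough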;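 also: all wells also contain fluconazole at 8 µg/ml as a sub-toxic cotreatment; 0% = median of DMSO wells and 100% = median of geldanamycin control wells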
tim10-1 confirm = confirmation of tim10-1 mutant yeast growth inhibitors. AID 463213. shares compounds with tim10-1 inh. 7,400 tested, 56% active. inhibition, % at 20 µM. S. cerevisiae tim10-1 ts strain growth, BacTiter-Glo, 24 h;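 active = inhibition of yeast growth at or above a set limit in either of two repeat tests at 20 µM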;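 also: tim10-1 mutant grown at permissive 25 °C to find synthetic lethal compounds; 0% = DMSO yeast wells and 100% = medium wells without yeast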
tim10 confirm = confirmation of TIM10 yeast growth inhibitors. inhibition, % at 10 µM. S. cerevisiae tim10 strain growth, BacTiter-Glo luminescence, 24 h. shares compounds with TIM10 inh. 4,600 tested, 63% active;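 active = inhibition of yeast growth at or above a set limit in either of two replicates at 10 µM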;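 also: this counterscreen used the strain with wild-type TIM10; 0% = yeast with DMSO and 100% = medium wells lacking yeast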
tim23-1 conf = tim23-1 yeast growth inhibition, confirmed; shares compounds with tim23-1 inh; S. cerevisiae tim23-1 growth, BacTiter-Glo luminescence, 24 h; inhibition, % at 20 µM; 4,400 tested, 83% active; AID 463218;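 active = inhibition above about 39% in either of two replicate wells at 20 µM, limit read from the data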;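 also: temperature-sensitive tim23-1 mutant grown at 25 °C; 0% = DMSO wells with yeast and 100% = medium wells without yeast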
Active calls of the source: *; u = inconclusive; x = no result shown. In the library only some 4.7% were active in any assay of this set; here they are far more common.

SMILES	tim10-1 inh	SKKanGAS inh	PfHsp90 yeast 2	TIM10 inh	tim23-1 inh	Calb FLC	tim10-1 confirm	tim10 confirm	tim23-1 conf
CN1c2ccccc2C(C)(C)C12C=Cc1cc(O)ccc1O2 (stereo not given)	52*	6	x	43*	55*	8	41*	42*	52*
Oc1c(C2=NCCNC(C(F)(F)F)=C2)ccc2ccccc12	48*	-27	-5	44*	59*	-2	31	43*	71*
COc1cccc2oc3ccc(C#Cc4ccccn4)cc3c(=O)c12	41*	18	38	56*	75*	-4	53*	38*	70*
O=P(c1ccccc1)(c1ccccc1)N(c1ccccc1)c1ccccc1	20	-2	29	5	5	7	x	x	x
CCN(CC(=O)NCc1cccs1)C(=O)c1ccc(NS(=O)(=O)c2ccc(F)cc2)cc1	-8	2	23	-8	-5	0	x	x	x
C[C@H]1CN=C(N(C)C)N1CC1CCCCC1	5	x	5	6	2	x	x	x	x
CC(C)(C)c1ccc(C(=O)COC(=O)CN2C(=O)NC3(CCCC3)C2=O)cc1	16	-3	2	7	17	1	x	x	x
COc1ccc(S(=O)(=O)Nc2cccc3c2O[C@H](CN(C)S(=O)(=O)c2ccccc2)[C@@H](C)CN([C@H](C)CO)C3=O)cc1	-9	x	4	-1	6	x	x	x	x
COc1ccc(OC)c(NC(=O)c2ccccc2OC(C)=O)c1	62*	1	-17	21	54*	8	32*	x	50*
CCCC(=O)Nn1cnc2c(c1=O)C1(CCCCC1)Cc1ccccc1-2	41*	1	-8	52*	53*	-16	44*	40*	52*
S=C(Nc1ccc(Br)cc1)NC1CCCC1	28	4	-21	9	26	-4	x	x	x
O=c1oc(-c2ccccc2Br)nc2ccccc12	49*	-1	9	30	59*	21	40*	x	71*
CCCCn1c(=O)c(CCC(=O)OCC(=O)NC(C)c2ccccc2)nc2ccccc21 (stereo not given)	36	2	-1	21	17	-32	x	x	x
C#CCNc1c2c(nc3ncnn13)CC(C)CC2 (stereo not given)	5	19	10	-1	6	12	x	x	x
Cn1c2ccccc2c2nnc(SCC(=O)NC3CCCC3)nc21	2	-2	-27	17	12	-28	x	x	x
COc1cc(-c2nc3ccccc3s2)ccc1O	50*	2	-14	49*	52*	2	53*	48*	55*
C[C@]12CCC(=O)C=C1C=C[C@@H]1[C@@H]2CC[C@@]2(C)[C@H]1CC[C@@]21CCC(=O)O1	31	-3	-15	16	32	0	x	x	x
CC(C)(C)c1cc(NCCCn2ccnc2)n2ncc(-c3ccccc3)c2n1	51*	40	21	15	60*	36	30*	x	59*
O=C(NCC(c1ccco1)N1CCCC1)c1cccc(S(=O)(=O)N2CCOCC2)c1 (stereo not given)	-7	x	2	-7	4	x	x	x	x
O=S(=O)(Nc1cccc2cccnc12)c1ccccc1	26	u	-30	33	23	0	x	x	x
NNc1nc(-c2ccccc2)c2cc(Br)ccc2n1	44*	65*	3	56*	62*	-4	48*	30	28
CCc1ncc(CN2CCCC(C(=O)Nc3ccc(-c4cscn4)cc3)C2)cn1 (stereo not given)	-4	2	-4	9	-7	-4	x	x	x
O=C(/C=C/c1cccs1)NC(=S)NNC(=O)c1ccccc1O	44*	79*	28	42*	64*	118*	24	42*	66*
CCOC(=O)CSC1=NC(=O)/C(=C/c2ccc(Br)cc2)S1	49*	16	-71	61*	61*	-3	62*	52*	70*
CC1CCCCC1NC(=O)/C(C#N)=C/c1ccc(OCC(N)=O)cc1 (stereo not given)	48*	-5	25	45*	55*	-16	33*	16	50*
SMILES	tim10-1 inh	SKKanGAS inh	PfHsp90 yeast 2	TIM10 inh	tim23-1 inh	Calb FLC	tim10-1 confirm	tim10 confirm	tim23-1 conf
Cc1cccc(/C(N)=N/OC(=O)c2cccc3ccccc23)c1	64*	6	x	87*	82*	6	54*	85*	47*
Cc1cccc(-n2cc(-c3ccccc3)[nH]c2=S)c1	46*	-6	-7	20	51*	-23	18	x	49*
CC(=O)Nc1ccc(NC(=O)c2ccc([N+](=O)[O-])cc2Cl)cc1	-3	1	-20	8	-1	1	x	x	x
O=C(Oc1c(Cl)cc(Cl)c2cccnc12)c1cccs1	44*	92*	99*	64*	56*	108*	48*	57*	62*
CCOc1cc(/C=C(\C#N)C(N)=O)ccc1OS(=O)(=O)c1ccccc1	48*	4	-8	31	57*	-8	38*	x	58*
COc1ccc(Oc2nc(-c3ccncc3)nc3ccccc23)cc1	39	1	-32	32	48	-9	x	x	x
COc1ccc(N2CCN(C(=O)c3cn(CC4CCCCC4)nn3)CC2)cc1	0	-8	-36	2	-2	-1	x	x	x
C#CCOCCOCCOCCNc1nc(N2CCN(C(=O)[C@H](CCC(=O)O)n3cc([C@@H](N)[C@H](C)CC)nn3)CC2)nc(N2CCN(C(=O)[C@H](CCCCN)n3cc([C@@H](N)CC(N)=O)nn3)CC2)n1	14	x	8	-1	12	x	x	x	x
COc1cccc(N2CC(C(=O)Nc3nnc(SCC(=O)NCc4ccco4)s3)CC2=O)c1 (stereo not given)	-2	1	2	1	6	-1	x	x	x
CC(/C=N/n1c(COc2ccccc2)n[nH]c1=S)=C\c1ccccc1	43*	14	-53	34	51*	8	30	x	50*
CCCCN(C(=O)c1c(CC)noc1C)c1c(N)n(CCC)c(=O)[nH]c1=O	-15	-7	-22	-6	-13	-10	x	x	x
COc1cccc(NC(=S)NNC(=O)c2ccccc2OC(F)F)c1	31	1	-4	12	15	u	x	x	x
COc1ccccc1CN(Cc1nc2ccccc2c(=O)[nH]1)C(=O)Nc1ccc(C)cc1	43*	5	-11	55*	59*	8	38*	40*	51*
O=C1c2c(Br)c(Br)c(Br)c(Br)c2C(=O)N1c1ccccn1	76*	-5	-14	69*	86*	2	75*	75*	58*
